# High-throughput results: PubChem, Broad Institute
# miR-122 inh: miR-122 suppressors via Renilla sensor increase, primary screen, cell-based, Huh7 psiCHECK-miR122, Renilla luciferase, single point | activation, % at 12.5 µM | actives 0.14% (n = 340,000) | AID 623901, 2012 | 48 h;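 active = mean activation of 30% or more, with every replicate also reaching 30%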;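 also: higher luciferase signal means stronger suppression of miR-122 activity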
# Numbers stand for hits; – = inactive. Many of the other results were omitted from the sample, so hits are more common in it than they were.
SMILES,miR-122 inh
CNC(=O)C[C@H]1CC[C@@H]2[C@H](COc3ccc(NC(=O)c4cccc(OC)c4)cc3C(=O)N2C)O1,83
Cc1cc(C(C)(C)C)cc(S(=O)(=O)NCCc2ccncc2)c1C,44
C[C@H](CO)N1C[C@H](C)[C@H](CN(C)C(=O)C2CC2)Oc2cc(C#Cc3cccnc3)ccc2S1(=O)=O,–
COc1cccc(-c2cnc3c(c2)C(=O)N([C@@H](C)CO)C[C@@H](C)[C@@H](CN(C)CC2CCOCC2)O3)c1,–
CCC(=O)N(C)C[C@@H]1Oc2ncc(C#CCC3CCCC3)cc2C(=O)N([C@H](C)CO)C[C@H]1C,–
COCC(=O)Nc1ccc2c(c1)C(=O)N(C)[C@@H]1CC[C@@H](CC(=O)NC3Cc4ccccc4C3)O[C@@H]1CO2,37
CCOC(=O)C1CCCCN1C(=O)c1cc2ccc(OC)cc2c2cc(OC)c(OC)cc12 (stereo not drawn),–
COc1ccc(/C=N/NC(=O)COc2ccccc2-c2ccccc2)cc1,–
C[C@H](CO)N1C[C@H](C)[C@@H](CN(C)C(=O)CN2CCOCC2)Oc2cc(C#Cc3cccc(F)c3)ccc2S1(=O)=O,–
CCc1ccccc1NC(=O)CN(C)C(=O)Cn1ncc(Cl)c(Cl)c1=O,63
COc1ccc(NS(=O)(=O)c2cc(C)ccc2NC(=O)c2cc(C)oc2C)cc1,–
C[C@@H]1CN([C@H](C)CO)C(=O)c2cc(-c3ccccc3F)cnc2O[C@@H]1CN(C)C(=O)NC1CCCCC1,–
C[C@@H]1CN([C@@H](C)CO)S(=O)(=O)c2ccc(-c3cccc(C#N)c3)cc2O[C@@H]1CN(C)Cc1ccccn1,–
C[C@H](CO)N1C[C@H](C)[C@@H](CN(C)Cc2cncnc2)Oc2ncc(-c3cncnc3)cc2C1=O,–
COc1cccc(NC(=O)N(C)C[C@@H]2Oc3cc(C#Cc4ccccc4)ccc3S(=O)(=O)N([C@H](C)CO)C[C@H]2C)c1,–
C[C@@H]1CN([C@@H](C)CO)S(=O)(=O)c2ccc(-c3cncnc3)cc2O[C@@H]1CN(C)Cc1cncnc1,–
COc1ccccc1NS(=O)(=O)c1cc(NC(=O)c2cccs2)ccc1N1CCOCC1,–
C[C@H]1CN([C@@H](C)CO)S(=O)(=O)c2ccc(-c3ccc(C#N)cc3)cc2O[C@@H]1CN(C)C(=O)C1CC1,–
Cc1ccc(C)c(S(=O)(=O)NCCCc2ccccc2)c1,–
C[C@@H]1CN([C@@H](C)CO)S(=O)(=O)c2ccc(C#Cc3cccc(F)c3)cc2O[C@H]1CN(C)C(=O)CN1CCOCC1,–
COc1ccc(S(=O)(=O)Nc2ccc3c(c2)C(=O)N([C@@H](C)CO)C[C@H](C)[C@H](CN(C)C(=O)Nc2ccccc2)OCCCC[C@@H](C)O3)cc1,–
CC(=O)C1=C(c2ccc(Br)cc2)C(=O)c2ccccc2C1=O,76
CC(C)CC#Cc1cnc2c(c1)C(=O)N([C@H](C)CO)C[C@H](C)[C@H](CN(C)C(=O)Nc1cccc(F)c1)O2,–
C[C@H](CO)N1C[C@H](C)[C@@H](CN(C)CC2CCOCC2)Oc2ncc(C#Cc3ccccn3)cc2C1=O,–
CCC(=O)N(C)C[C@@H]1Oc2ncc(C#C[C@@H](C)O)cc2C(=O)N([C@@H](C)CO)C[C@H]1C,–
SMILES,miR-122 inh
COc1ccc(C)cc1S(=O)(=O)NC1CCCC1,–
COCC#Cc1ccc2c(c1)O[C@H](CN(C)C(=O)C1CCOCC1)[C@H](C)CN([C@@H](C)CO)S2(=O)=O,–
C[C@@H]1CN([C@H](C)CO)C(=O)c2cc(Br)cnc2O[C@H]1CN(C)Cc1cccc(F)c1,–
CCCNC(=O)N(C)C[C@H]1Oc2ncc(C#Cc3ccccc3F)cc2C(=O)N([C@H](C)CO)C[C@@H]1C,–
CCc1ccc(OC)c(S(=O)(=O)Nc2ccccc2C)c1,–
C[C@@H]1CCCCO[C@@H](CN(C)CC2CCCCC2)[C@@H](C)CN([C@@H](C)CO)C(=O)c2cc(NC(=O)Nc3cccc4ccccc34)ccc2O1,31.0
C[C@H](CO)N1C[C@H](C)[C@@H](CN(C)C(=O)c2cccnc2)Oc2ncc(-c3ccccc3)cc2C1=O,–
C[C@@H]1CN([C@@H](C)CO)S(=O)(=O)c2ccc(C#Cc3ccncc3)cc2O[C@H]1CN(C)C(=O)c1ccncc1,–
COc1cccc(NC(=O)N(C)C[C@H]2Oc3cc(C#Cc4ccncc4)ccc3S(=O)(=O)N([C@@H](C)CO)C[C@@H]2C)c1,–
C[C@H](CO)N1C[C@H](C)[C@@H](CN(C)C(=O)Cc2ccccc2)Oc2cc(C#Cc3ccccc3F)ccc2S1(=O)=O,–
CCCC(=O)Nc1ccc2c(c1)OC[C@@H](C)N(C(C)=O)C[C@H](C)[C@H](OC)CN(C)C2=O,–
C[C@H](CO)N1C[C@H](C)[C@@H](CN(C)Cc2ccc(C(=O)O)cc2)Oc2ncc(-c3ccc(C(=O)N(C)C)cc3)cc2C1=O,–
O=C(Cc1ccccc1)N1C[C@H]2[C@@H](c3ccccc31)[C@@H](CO)N2C(=O)C1CCCCC1,–
C[C@H]1CN([C@@H](C)CO)S(=O)(=O)c2ccc(C3=CCCCC3)cc2O[C@H]1CN(C)S(C)(=O)=O,–
COCC(=O)Nc1ccc2c(c1)C(=O)N(C)C[C@H](OC)[C@@H](C)CN(C(=O)COC)[C@@H](C)CO2,–
Cc1ccc(-c2cnc3c(c2)C(=O)N([C@@H](C)CO)C[C@@H](C)[C@@H](CN(C)C(=O)Cc2cccnc2)O3)cc1,–
Cc1ccccc1-c1ccc2c(c1)O[C@@H](CN(C)C(=O)Nc1ccc(F)cc1)[C@@H](C)CN([C@@H](C)CO)S2(=O)=O,38
C[C@H](CO)N1C[C@H](C)[C@H](CN(C)C(=O)Nc2ccccc2)Oc2ncc(-c3cc4ccccc4o3)cc2C1=O,–
C[C@@H]1CN([C@@H](C)CO)C(=O)c2cc(Br)cnc2O[C@H]1CN(C)Cc1ccc2c(c1)OCO2,–
CN(C(=O)C12CC3CC(CC(C3)C1)C2)C1CCS(=O)(=O)C1 (stereo not drawn),36.2
COc1cccc(C(=O)Nc2ccc3c(c2)C(=O)N(C)[C@@H]2CC[C@@H](CC(=O)NCc4ccc(F)cc4)O[C@@H]2CO3)c1,37
C/C=C/c1ccc2c(c1)O[C@H](CN(C)C(=O)Cc1ccccn1)[C@@H](C)CN([C@H](C)CO)S2(=O)=O,–
COc1ccccc1-c1ccc2c(c1)O[C@@H](CN(C)CC1CCCC1)[C@H](C)CN([C@@H](C)CO)S2(=O)=O,–
C[C@H](CO)N1C[C@H](C)[C@@H](CN(C)C(=O)Nc2ccccc2)Oc2cc(-c3cccc(C(=O)N(C)C)c3)ccc2S1(=O)=O,–
C[C@H](CO)N1C[C@H](C)[C@@H](CN(C)C(=O)Cc2ccccc2)Oc2ncc(C3=CCCCC3)cc2C1=O,–
SMILES,miR-122 inh
CO[C@H]1CN(C)C(=O)c2ccc(NC(=O)c3ccccc3)cc2OC[C@H](C)N(C)C[C@@H]1C,–
C[C@@H]1CN([C@@H](C)CO)C(=O)c2cc(C#CC3(O)CCCC3)cnc2O[C@H]1CN(C)S(=O)(=O)c1ccccc1,–
O=S(=O)(Nc1ccc(N2CCOCC2)cc1)c1cc(Cl)ccc1Cl,–
C[C@H]1CN([C@@H](C)CO)C(=O)c2cc(C#Cc3ccccn3)cnc2O[C@@H]1CN(C)CC1CCOCC1,–
C[C@@H]1CN([C@@H](C)CO)C(=O)c2cc(C#Cc3ccccc3F)cnc2O[C@H]1CN(C)C(=O)C1CCOCC1,–
C[C@@H]1CN([C@H](C)CO)S(=O)(=O)c2ccc(-c3ccccc3)cc2O[C@@H]1CN(C)C(=O)CN(C)C,–
COc1ccc(C#Cc2ccc([C@@H]3[C@H](CO)N4CCCCN(C(=O)Nc5ccccc5)C[C@@H]34)cc2)cc1,36.0
C[C@@H]1CN([C@H](C)CO)S(=O)(=O)c2ccc(-c3cncnc3)cc2O[C@H]1CN(C)Cc1ccccc1,–
